HTT cytoprotect: cytoprotection in Huntington HTT-Q103 PC12 cell model. PC12 HTT-Q103 induced, cytoprotection, ATP luminescence, 40 h. Potency, µM (series often up to 56.4 µM), for the others: cytoprotection (ATP increase), most hits filed as activators. 230,000 tested, 0.14% active; also: potency is read from the fitted curve at half-maximal effect; % of control where 0% means no effect; nearly all actives have a fitted effect of over 45% in size
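Huntington model: PC12 line, ecdysone-inducible HTTQ103 exon1–GFP, tebufenozide 100 nM. Test articles in a dose series. Endpoint luminescence from cellular ATP.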
HttQ103 aggreg: reduces HttQ103-GFP aggregates in PC12 cells; AID 1688; 220,000 tested, 1.1% active; Potency, µM (top dose mostly 46.1 µM), for inactives: at the top dose activity change, negative = inhibition, hits mostly inhibitors; PC12 HttQ103-GFP aggregates, Acumen cytometry, 40 h; also: potency is read from the fitted curve at half-maximal effect; % is scaled to controls: 0 for no effect and ±100 for the full control effect; nearly all actives have a fitted effect of over 60% in size
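Compounds (qHTS titration) were added to PC12 cells expressing an ecdysone-driven HTT exon 1 Q103–GFP fusion after induction with 100 nM tebufenozide. Aggregate formation was measured as GFP objects in cell lysates.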
RGS12 GoLoco inh: RGS12 GoLoco-Gai1 interaction inhibition; Potency, µM (doses to about 61.6 µM), inactives show at the top dose activity, negative = inhibition, usual class: inhibitors; 230,000 tested, 0.44% active; Gai1:RGS12 GoLoco peptide FP, rhodamine, 10 min; P63096; active = well fitted inhibition curve with a large enough effect, not every such curve was filed as active; inactive = no such curve, though single readings can be large or run the other way; also: potency is read from the fitted curve at half-maximal effect; % is scaled to controls: 0 for no effect and ±100 for the full control effect; nearly all actives have a fitted effect of over 30% in size
KDM4E inh: inhibitors of human JMJD2E histone demethylase; B2RXH2; JMJD2E catalytic domain, FDH-coupled NADH fluorescence (FDH is formaldehyde dehydrogenase); Potency, µM (titrated, usually from 57.1 µM), without a hit: at the top dose activity change, negative = inhibition, actives largely listed as inhibitors; 230,000 tested, 1.6% active; AID 2147; active = well fitted inhibition curve with a large enough effect, not every such curve was filed as active; inconclusive = small, poorly fitted or top-dose-only effect, or another doubt; inactive = no such curve, though single readings can be large or run the other way;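 also: potency is read from the fitted curve at half-maximal effect; 0% = wells with enzyme and -100% = buffer wells without enzyme; nearly all actives have a fitted effect of over 50% in size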
Target sequence (B2RXH2 1-337 limits assumed): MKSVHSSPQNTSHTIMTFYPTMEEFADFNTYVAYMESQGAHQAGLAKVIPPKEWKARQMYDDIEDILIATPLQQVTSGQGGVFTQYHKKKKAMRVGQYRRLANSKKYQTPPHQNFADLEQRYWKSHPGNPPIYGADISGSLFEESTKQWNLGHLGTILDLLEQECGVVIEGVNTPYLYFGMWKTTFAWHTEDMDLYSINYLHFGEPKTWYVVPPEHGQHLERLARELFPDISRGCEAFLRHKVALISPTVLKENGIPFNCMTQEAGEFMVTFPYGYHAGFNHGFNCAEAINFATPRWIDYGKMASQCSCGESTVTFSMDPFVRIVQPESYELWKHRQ
VDR inh: vitamin D3 receptor (human) inhibition; P11473; VDR-SRC2-3 peptide fluorescence polarization, 2 h; Potency, µM, for inactives: max response, negative = inhibition, actives largely listed as inhibitors; 400,000 tested, 0.93% active; also: potency is read from the fitted curve at half-maximal effect; % is scaled to controls: 0 for no effect and ±100 for the full control effect
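Inhibition of the VDR/SRC2-3 peptide interaction is quantified by fluorescence polarization. Compounds (23 nl, pintool) incubate with the reagents for 2 hours at ambient room temperature.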
Coupling enz: coupling enzyme interference in Giardia aldolase counter-screen; coupling enzyme system counterscreen, AmpLite Red fluorescence; activity change, negative = inhibition, % at 58.2 µM, hits read low; 290,000 tested, 0.67% active; AID 2472; in the data active = activity change below about -30%; also: % is scaled to controls: 0 for no effect and ±100 for the full control effect
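First, compound is pin-transferred into glyceraldehyde-3-phosphate coupling-enzyme reagent at 57.5 uM final and held 10 min at RT. Next, substrate, coupling system and AmpLite Red are added. After 20 min RT, fluorescence (525/598 nm) is read.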
USP1 UbRho: USP1-UAF1 deubiquitinase inhibition validated. 50 tested, 50% active. Ub-Rhodamine cleavage, fluorescence kinetic read. Potency, µM (titrated, usually from 114 µM), for the others: at the top dose activity change, negative = inhibition, hits mostly inhibitors. shares compounds with VDR inh
VDR inh confirm: confirmation of human vitamin D receptor inhibitors | shares compounds with VDR inh | VDR-coactivator inhibition assay, qHTS confirmation | Potency, µM, usual class: inhibitors | 840 tested, 89% active; also: potency is read from the fitted curve at half-maximal effect
VDR FP fluor: VDR (human) coactivator binding inhibition, fluorescein polarization; VDR-coactivator binding, fluorescein fluorescence polarization; shares compounds with VDR inh; Potency, µM (highest dose often 57.1 µM), without a hit: top-dose activity change, negative = inhibition, most hits filed as inhibitors; 840 tested, 48% active; also: potency is read from the fitted curve at half-maximal effect
VDR bla reporter: inhibits human VDR in beta-lactamase reporter cells. shares compounds with VDR inh. VDR beta-lactamase reporter cells, FRET ratio; cells co-treated with VDR agonist LG190178. Potency, µM (series often up to 46.1 µM), for the others: at the highest dose activity change, negative = inhibition, most hits filed as inhibitors. 840 tested, 23% active. AID 602202; also: potency is read from the fitted curve at half-maximal effect; % is scaled to controls: 0 for no effect and ±100 for the full control effect
VDR viability: cytotoxic in counter-screen for VDR inhibitors. shares compounds with VDR inh. Potency, µM (top dose mostly 48.3 µM), for inactives: at the top dose activity change, negative = cytotoxicity, hits mostly cytotoxic. 840 tested, 18% active. cytotoxicity counter-screen, cell viability, qHTS. AID 602204;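 also: potency is read from the fitted curve at half-maximal effect; plate controls were DMSO for no effect and high-concentration cycloheximide for full effect; nearly all actives have a fitted effect of over 75% in size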
* hit, by the source's call; ? = inconclusive; / = no result given; [ ] = another dose, or the depositor's remark. Sampled rows, rich in hits. Any-hit rate of the full collection: about 2.3%. Unless noted, calls follow the shape of the dose curve; as a rule, active = well fitted curve in the direction sought with a large enough effect; inconclusive = small, poorly fitted or top-dose-only effect, or another doubt; inactive = no such curve, though single readings can be large; an effect the other way counts as inactive or inconclusive.

SMILES | HTT cytoprotect | HttQ103 aggreg | RGS12 GoLoco inh | KDM4E inh | VDR inh | Coupling enz | VDR inh confirm | VDR FP fluor | VDR bla reporter | VDR viability | others
CCCC(C)C1(CC)C(=O)N=C(S)NC1=O (stereo not drawn) | / | / | 10% | -2% | 5% | 0 | / | / | / | /
Cc1c(N=Cc2c(O)n(Cc3ccccc3)c(=O)[nH]c2=O)c(=O)n(-c2ccccc2)n1C | / | 10% | 0% | 3% | -16% | 2 | / | / | / | /
CCOc1ccc(N2C(=O)NC(=O)/C(=C\c3ccccc3[N+](=O)[O-])C2=O)cc1 | 9%[10 µM] | -9%[9.22 µM] | -6% | -28% | 32µM* | 8 | 9.5* | ? | 9% | -11%
CN1C(=O)NC(=O)/C(=C/c2ccc([N+](=O)[O-])s2)C1=O | -16%[10 µM] | 12%[9.22 µM] | -3% | 22µM* | 45µM* | -21 | 8.4* | ? | 11% | ?
CCCCn1c(NC(=O)c2ccc(Br)o2)c(C(=O)OCC)c2nc3ccccc3nc21 | / | ? | -20% | ? | ? | -44* | 2.5* | 1.4µM* | ? | ?
COc1cccc(-n2c(O)c(C=Nc3c(C)n(C)n(-c4ccccc4)c3=O)c(=O)[nH]c2=O)c1 | / | 30% | 6% | 4% | -15% | 1 | / | / | / | /
COC(=O)COc1ccc(/C=C2\C(=O)NC(=S)N(c3ccc(C)cc3)C2=O)cc1OC | / | / | / | / | 25µM* | 5 | 6.7* | ? | 15% | 26%
Oc1c(Cl)c(Cl)c(Cl)c(Cl)c1Cl (tested in a mixture with another compound) | 2%[10 µM] | / | 5%[14.2 µM] | / | / | / | / | / | / | /
COC(=O)C[C@]1(C(=O)OC)CN(C#N)N(c2ccc(Cl)cc2)C12c1ccccc1-c1ccccc12 | -97%[10 µM] | 5.6µM* | -7% | -2% | 20µM* | 0 | ? | 6.3µM* | 3.7µM* | 2.9µM*
N[C@H](Cc1ccccc1)c1nn[nH]n1 | -2%[10 µM] | / | -3%[14.2 µM] | / | / | / | / | / | / | /
Cc1ccc(/C=C2/C(=O)NC(=O)N(C)C2=O)cc1 | 14%[0.074 µM] | -3% | 13% | -12% | -9% | -1 | / | / | / | /
Cc1ccc(N2C(=O)NC(=O)/C(=C\c3cnc(-c4ccccc4)nc3)C2=O)cc1 | 25%[10 µM] | 3% | 102% | 3.2µM* | 22µM* | 2 | 27* | ? | 11% | 9%
CN1C(=O)N(C)C(=O)C2(Sc3ccccc3C2=O)C1=O | -3% | -13% | -11% | 1% | 35µM* | -4 | 3.4* | 3.5µM* | 31% | -7%
CCCBr | -7% | / | 10% | / | / | / | / | / | / | /

Bioassay records: PubChem BioAssay, National Center for Advancing Translational Sciences (NCATS)
